According to PubChem BioAssay (Tox21):
Records with an inconclusive call do not appear. Active and inactive are the calls of the source. The call rests on the fitted dose curve.

molecular target: Estrogen receptor (Homo sapiens) (UniProt P03372); test: qHTS assay to identify small molecule agonists of the estrogen receptor alpha (ER-alpha) signaling pathway in the presence of an antagonist (AID 1259383); conditions: VM7Luc4E2 cells, ERE-luciferase, +ICI-182,780, 22 h; series mostly up to 92.4 µM; activation: at the top concentration; further: nearly all actives have a fitted effect of over 15% in size; further: potency means the concentration at half of the fitted maximal effect; on activation: top concentration of the series differs between compounds
Outline: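 Cells are hormone-deprived for 5 days (charcoal-stripped FBS, no phenol red), plated for 24hr, spiked with 10.0nM ICI-182,780, then dosed at 15 concentrations. After 22hr at 37C, ONE-Glo luminescence reports ERE-luciferase activity.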
On the % scale 0 is the no-effect control and ±100 the full control effect.

Estrogen receptor (Homo sapiens), sequence (P03372 whole entry, looked up): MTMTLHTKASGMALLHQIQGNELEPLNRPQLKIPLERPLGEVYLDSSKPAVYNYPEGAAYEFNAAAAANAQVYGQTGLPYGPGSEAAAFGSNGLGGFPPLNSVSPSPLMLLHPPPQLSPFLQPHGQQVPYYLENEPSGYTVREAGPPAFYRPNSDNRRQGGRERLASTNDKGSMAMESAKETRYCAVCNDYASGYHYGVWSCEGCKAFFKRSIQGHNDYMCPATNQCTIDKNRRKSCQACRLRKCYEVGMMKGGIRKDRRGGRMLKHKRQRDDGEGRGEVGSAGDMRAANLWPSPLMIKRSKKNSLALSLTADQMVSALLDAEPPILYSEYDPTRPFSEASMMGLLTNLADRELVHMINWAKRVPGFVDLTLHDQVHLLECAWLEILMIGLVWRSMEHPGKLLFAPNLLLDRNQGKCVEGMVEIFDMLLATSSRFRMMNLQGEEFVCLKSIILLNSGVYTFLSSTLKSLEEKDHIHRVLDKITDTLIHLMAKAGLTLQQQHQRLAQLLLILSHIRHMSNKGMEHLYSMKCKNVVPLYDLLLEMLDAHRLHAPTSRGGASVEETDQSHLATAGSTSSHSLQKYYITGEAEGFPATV

Row | Compound | activation | Potency
1 | CNC(=O)Oc1ccc(N(C)C)c(C)c1 | 2.6% (inactive) | 
2 | CCC1(c2ccccc2)C(=O)NC(=O)NC1=O | 0.0113% (inactive) | 
3 | COc1cc(OC)nc(NC(=O)NS(=O)(=O)c2ncccc2C(=O)N(C)C)n1 | -1.23% (inactive) | 
4 | Clc1cccc(N2CCNCC2)c1 | 0.08% [at 42.5 µM] (inactive) | 
5 | CCOP(=S)(OCC)SCSP(=S)(OCC)OCC | 0.28% (inactive) | 
6 | COc1cc2c(cc1OC)[C@@]13CCN4CC5=CCO[C@H]6CC(=O)N2[C@H]1[C@H]6[C@H]5C[C@H]43 | -0.898% (inactive) | 
7 | O=C1CN2CCOC2(c2ccccc2Cl)c2cc(Cl)ccc2N1 (stereo not given) | -0.453% [at 42.5 µM] (inactive) | 
8 | CCOP(=O)(N=C1SCCS1)OCC | -0.609% (inactive) | 
9 | N#CC(CCc1ccc(Cl)cc1)(Cn1cncn1)c1ccccc1 (stereo not given) | -10.8% (inactive) | 
10 | COc1cccc2c1cc([N+](=O)[O-])c1c(C(=O)O)cc3c(c12)OCO3 | 0.791% (inactive) | 
11 | CC(C)(C)C(=O)C(Oc1ccc(Cl)cc1)n1cncn1 (stereo not given) | -1.19% (inactive) | 
12 | CC(=O)CC(c1ccc(Cl)cc1)c1c(O)c2ccccc2oc1=O (stereo not given) | 0.446% (inactive) | 
13 | CC(=O)C(Cl)Cl | -0.138% (inactive) | 
14 | ClC(Cl)C(Cl)Cl | -0.376% (inactive) | 
15 | COc1cc(OC)nc(NC(=O)NS(=O)(=O)c2ncccc2OCC(F)(F)F)n1 | -1.36% (inactive) | 
16 | [O]=[Cd] | -1.69% (inactive) | 
17 | C=CCC1=C(C)[C@@H](OC(=O)[C@@H]2[C@@H](C=C(C)C)C2(C)C)CC1=O | -14.7% (inactive) | 

Row | Compound | activation | Potency
18 | N#CCNCC#N | -0.791% (inactive) | 
19 | CCCSC(=O)Cl | 0.132% (inactive) | 
20 | CCC(Cl)[N+](=O)[O-] (stereo not given) | 0.301% (inactive) | 
21 | O=[N+]([O-])c1cc(Cl)c(Cl)c(Cl)c1 | -0.491% (inactive) | 
22 | Nc1cc2c3c(c1)C(c1ccccc1)=N[C@@H](NC(=O)c1cccnc1)C(=O)N3CC2 | -2.36% (inactive) | 
23 | CC(C)NCC(O)c1ccc(N)c(C#N)c1 (stereo not given) | 0.214% [at 42.5 µM] (inactive) | 
24 | Cc1cc(C)nc(Nc2ccccc2)n1 | 9.3% (inactive) | 
25 | C(CCOCC1CO1)COCC1CO1 (stereo not given) | -1.47% (inactive) | 
26 | Cc1ncsc1CCCl | 0.285% [at 42.5 µM] (inactive) | 
27 | C[C@H]1CCC[C@H](O)CCCCCc2cc(O)cc(O)c2C(=O)O1 |  | 61.6 nM (active)
28 | N#Cc1ccncc1 | -0.163% (inactive) | 
29 | CCC(C)n1c(=O)[nH]c(C)c(Br)c1=O (stereo not given) | 0.45% (inactive) | 
30 | Fc1ccc(C2(Cn3cncn3)OC2c2ccccc2Cl)cc1 (stereo not given) | -0.885% (inactive) | 
31 | O=C(Oc1ccc(Br)cc1)N1CCN2CCC1CC2 | 2.8% (inactive) | 
32 | CCOP(=S)(OCC)Oc1nc(Cl)n(C(C)C)n1 | -0.0931% (inactive) | 
33 | CC(=O)CCc1ccc2c(c1)OCO2 | 0.0903% (inactive) | 

test system: not listed separately; test: qHTS assay to identify small molecule agonists or antagonists of the thyroid stimulating hormone receptor (TSHR) signaling pathway - wild type cell line counter screen (AID 1259384); conditions: HEK293 wild type, cAMP HTRF counter-screen; series mostly up to 92.4 µM; cAMP activity change: at the top concentration
Outline: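 Wild-type HEK293 cells were plated 18 h at 37 C/5% CO2, pin-dosed with compound plus Ro20-1724 medium, held 30 min at room temperature, then given cAMP-d2 and anti-cAMP-cryptate; fluorescence was read after 1 h. Fifteen concentrations, triplicate.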

Row | Compound | cAMP activity change
34 | CNC(=O)Oc1ccc(N(C)C)c(C)c1 | 4.76% (inactive)
35 | CCC1(c2ccccc2)C(=O)NC(=O)NC1=O | 4.2% (inactive)
36 | COC(=O)c1ccccc1S(=O)(=O)NC(=O)Nc1nc(C)cc(C)n1 | -3.93% (inactive)
37 | COc1cc(OC)nc(NC(=O)NS(=O)(=O)c2ncccc2C(=O)N(C)C)n1 | -2.95% (inactive)
38 | ClCC(Cl)Cl | 1.66% (inactive)
39 | Clc1cccc(N2CCNCC2)c1 | -4.03% [at 42.5 µM, active compounds read high] (inactive)
40 | CCOP(=S)(OCC)SCSP(=S)(OCC)OCC | -0.3% (inactive)
41 | COc1cc2c(cc1OC)[C@@]13CCN4CC5=CCO[C@H]6CC(=O)N2[C@H]1[C@H]6[C@H]5C[C@H]43 | -5.95% (inactive)
42 | CCS(=O)(=O)CCSP(=O)(OC)OC | -0.471% (inactive)
43 | O=C1CN2CCOC2(c2ccccc2Cl)c2cc(Cl)ccc2N1 (stereo not given) | -1.49% [at 42.5 µM, active compounds read high] (inactive)
44 | CCOP(=O)(N=C1SCCS1)OCC | 1.54% (inactive)
45 | N#CC(CCc1ccc(Cl)cc1)(Cn1cncn1)c1ccccc1 (stereo not given) | -5.49% (inactive)
46 | COc1cccc2c1cc([N+](=O)[O-])c1c(C(=O)O)cc3c(c12)OCO3 | 2.16% (inactive)
47 | CC(=O)C(Cl)Cl | -0.191% (inactive)
48 | COc1cc(OC)nc(Sc2cccc(Cl)c2C(=O)O)n1 | 4.84% (inactive)
49 | COc1cc(OC)nc(NC(=O)NS(=O)(=O)c2ncccc2OCC(F)(F)F)n1 | 1.67% (inactive)
50 | [O]=[Cd] | -0.15% (inactive)

Row | Compound | cAMP activity change
51 | C=CCC1=C(C)[C@@H](OC(=O)[C@@H]2[C@@H](C=C(C)C)C2(C)C)CC1=O | 0.0242% (inactive)
52 | N#CCNCC#N | 3.76% (inactive)
53 | CCCSC(=O)Cl | 3.98% (inactive)
54 | CCC(Cl)[N+](=O)[O-] (stereo not given) | -8.05% (inactive)
55 | O=[N+]([O-])c1cc(Cl)c(Cl)c(Cl)c1 | -1.73% (inactive)
56 | Nc1cc2c3c(c1)C(c1ccccc1)=N[C@@H](NC(=O)c1cccnc1)C(=O)N3CC2 | -2.01% (inactive)
57 | Cc1cc(C)nc(Nc2ccccc2)n1 | 2.88% (inactive)
58 | C(CCOCC1CO1)COCC1CO1 (stereo not given) | 0.405% (inactive)
59 | Cc1ncsc1CCCl | -4.04% [at 42.5 µM, active compounds read high] (inactive)
60 | C[C@H]1CCC[C@H](O)CCCCCc2cc(O)cc(O)c2C(=O)O1 | 1.51% (inactive)
61 | CNC(=O)Oc1cccc(C(C)C)c1 | -4.93% (inactive)
62 | CCC(C)n1c(=O)[nH]c(C)c(Br)c1=O (stereo not given) | -0.186% (inactive)
63 | Fc1ccc(C2(Cn3cncn3)OC2c2ccccc2Cl)cc1 (stereo not given) | -0.244% (inactive)
64 | O=C(Oc1ccc(Br)cc1)N1CCN2CCC1CC2 | -1.07% (inactive)
65 | CCOP(=S)(OCC)Oc1nc(Cl)n(C(C)C)n1 | 0.0493% (inactive)
66 | CC(=O)CCc1ccc2c(c1)OCO2 | 4.74% (inactive)

molecular target: Thyrotropin receptor (Homo sapiens) (UniProt P16473); test: qHTS assay to identify small molecule antagonists of the thyroid stimulating hormone receptor (TSHR) signaling pathway (AID 1259385); conditions: TSHR-HEK293 cAMP HTRF, TSH-stimulated antagonist mode; series mostly up to 92.4 µM; activity change, negative = inhibition: at the top concentration; further: nearly all actives have a fitted effect of over 20% in size
Outline: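 TSHR-HEK293 cells were plated and held 18 h at 37C/5% CO2, then given compound plus Ro20-1724 and stimulated with TSH at 1.5 ng/mL final. After 30 min at room temperature, cAMP was detected with cAMP-d2/anti-cAMP-cryptate (1 h) by fluorescence.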

Thyrotropin receptor (Homo sapiens), sequence (P16473 whole entry, looked up): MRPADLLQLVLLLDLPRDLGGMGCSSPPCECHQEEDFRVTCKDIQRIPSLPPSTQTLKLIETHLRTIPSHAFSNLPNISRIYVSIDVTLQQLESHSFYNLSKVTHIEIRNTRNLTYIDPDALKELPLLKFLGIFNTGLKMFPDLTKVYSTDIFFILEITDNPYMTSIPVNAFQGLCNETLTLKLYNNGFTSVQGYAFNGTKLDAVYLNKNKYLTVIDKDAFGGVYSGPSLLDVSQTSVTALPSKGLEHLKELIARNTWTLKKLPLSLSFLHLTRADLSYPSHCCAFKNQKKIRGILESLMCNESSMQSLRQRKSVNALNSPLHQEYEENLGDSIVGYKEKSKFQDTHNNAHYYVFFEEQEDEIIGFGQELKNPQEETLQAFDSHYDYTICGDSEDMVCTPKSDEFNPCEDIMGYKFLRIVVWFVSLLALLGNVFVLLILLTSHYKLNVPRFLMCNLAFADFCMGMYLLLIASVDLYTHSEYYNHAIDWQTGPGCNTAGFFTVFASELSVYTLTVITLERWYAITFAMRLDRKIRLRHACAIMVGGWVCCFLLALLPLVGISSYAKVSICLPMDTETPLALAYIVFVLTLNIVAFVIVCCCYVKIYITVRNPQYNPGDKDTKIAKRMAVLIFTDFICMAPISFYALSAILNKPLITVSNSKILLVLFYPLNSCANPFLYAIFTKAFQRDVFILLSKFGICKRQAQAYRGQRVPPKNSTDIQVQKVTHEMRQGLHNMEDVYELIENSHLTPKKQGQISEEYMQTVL

Row | Compound | activity change, negative = inhibition
67 | CNC(=O)Oc1ccc(N(C)C)c(C)c1 | -2.28% (inactive)
68 | CCC1(c2ccccc2)C(=O)NC(=O)NC1=O | -0.25% (inactive)
69 | COC(=O)c1ccccc1S(=O)(=O)NC(=O)Nc1nc(C)cc(C)n1 | 4.32% (inactive)
70 | COc1cc(OC)nc(NC(=O)NS(=O)(=O)c2ncccc2C(=O)N(C)C)n1 | 2.48% (inactive)
71 | ClCC(Cl)Cl | 0.162% (inactive)
72 | Clc1cccc(N2CCNCC2)c1 | -0.855% [at 42.5 µM] (inactive)
73 | COc1cc2c(cc1OC)[C@@]13CCN4CC5=CCO[C@H]6CC(=O)N2[C@H]1[C@H]6[C@H]5C[C@H]43 | 0.275% (inactive)
74 | CCS(=O)(=O)CCSP(=O)(OC)OC | -0.43% (inactive)
75 | O=C1CN2CCOC2(c2ccccc2Cl)c2cc(Cl)ccc2N1 (stereo not given) | -7.34% [at 42.5 µM] (inactive)
76 | CCOP(=O)(N=C1SCCS1)OCC | 1.59% (inactive)
77 | COc1cccc2c1cc([N+](=O)[O-])c1c(C(=O)O)cc3c(c12)OCO3 | -2.15% (inactive)
78 | CC(=O)C(Cl)Cl | -0.16% (inactive)
79 | COc1cc(OC)nc(Sc2cccc(Cl)c2C(=O)O)n1 | 1.53% (inactive)
80 | COc1cc(OC)nc(NC(=O)NS(=O)(=O)c2ncccc2OCC(F)(F)F)n1 | 1.97% (inactive)
81 | [O]=[Cd] | -1.81% (inactive)
82 | N#CCNCC#N | 0.532% (inactive)
83 | CCCSC(=O)Cl | -1.66% (inactive)
84 | CCC(Cl)[N+](=O)[O-] (stereo not given) | 2.53% (inactive)
85 | O=[N+]([O-])c1cc(Cl)c(Cl)c(Cl)c1 | 8.18% (inactive)
86 | Nc1cc2c3c(c1)C(c1ccccc1)=N[C@@H](NC(=O)c1cccnc1)C(=O)N3CC2 | -0.898% (inactive)
87 | CC(C)NCC(O)c1ccc(N)c(C#N)c1 (stereo not given) | 1.9% [at 42.5 µM] (inactive)
88 | Cc1cc(C)nc(Nc2ccccc2)n1 | -3.55% (inactive)
89 | C(CCOCC1CO1)COCC1CO1 (stereo not given) | 4.02% (inactive)
90 | Cc1ncsc1CCCl | 0.647% [at 42.5 µM] (inactive)
91 | C[C@H]1CCC[C@H](O)CCCCCc2cc(O)cc(O)c2C(=O)O1 | 3.93% (inactive)
92 | CNC(=O)Oc1cccc(C(C)C)c1 | 1.23% (inactive)
93 | Fc1ccc(C2(Cn3cncn3)OC2c2ccccc2Cl)cc1 (stereo not given) | -6.08% (inactive)
94 | O=C(Oc1ccc(Br)cc1)N1CCN2CCC1CC2 | -2.93% (inactive)
95 | CC(=O)CCc1ccc2c(c1)OCO2 | 0.703% (inactive)
